Results as given in PubChem BioAssay.
Calls of active or inactive are those of the source.

Key:
[1] = A549 cell viability effects, profiling panel, calcein-AM fluorescence, 48 h, basal (AID 1162); settings: higher = more signal
[2] = adipocyte viability effects, profiling panel, cell-based, 3T3-L1 adipocytes, calcein-AM fluorescence, 48 h, basal (AID 1163); settings: 3T3-L1 adipocytes viability, higher = more signal
[3] = HepG2 cell viability effects, profiling panel, calcein-AM fluorescence, 48 h, basal (AID 1164); settings: higher = more signal
[4] = MM1S cell viability effects, profiling panel, calcein-AM fluorescence, 48 h, basal (AID 1165); settings: higher = more signal;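 note: viability of MM1S multiple myeloma cells under basal unstimulated conditions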
[5] = basal RPMI8226 viability, no added stimulus, profiling panel, cell-based, calcein-AM fluorescence, 48 h, PK04 Diversity Set (AID 1166); settings: RPMI8226 myeloma viability, higher = more signal;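 note: cells grown under basal conditions without added stimulus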
[6] = basal HepG2 mitochondrial membrane potential changes, profiling panel, cell-based, JC-1 fluorescence, 24 h, 100 nL compound (AID 1167); settings: higher = more signal
[7] = basal 3T3-L1 adipocyte mitochondrial potential changes, profiling panel, cell-based, JC-1 fluorescence, 3T3-L1 adipocytes, 24 h, 100 nL compound (AID 1168); settings: JC-1 mitochondrial fluorescence, higher = more signal, called active from +8 up or from −8 down
[8] = basal RPMI8226 mitochondrial membrane potential changes, profiling panel, cell-based, JC-1 fluorescence, 24 h, 100 nL compound (AID 1169); settings: RPMI8226 myeloma, JC-1 mitochondrial potential fluorescence, higher = more signal
[9] = basal MM1S mitochondrial membrane potential changes, profiling panel, cell-based, JC-1 fluorescence, 24 h, 100 nL compound (AID 1170); settings: higher = more signal
[10] = A549 lung cancer cell viability effects, profiling panel, resazurin fluorescence, 24 h, PK04 Diversity Set (AID 1171); settings: higher = more signal, called active from +8 up or from −8 down
Note: test concentration not given here.

Compound | z-score [1] | z-score [2] | z-score [3] | z-score [4] | z-score [5] | z-score [6] | z-score [7] | z-score [8] | z-score [9] | z-score [10]
O=C1c2ccccc2[C@](Cc2ccccc2I)(C(=O)NC2CC2)[C@H](c2ccc(CO)cc2)N1Cc1ccccc1C(F)(F)F | 0.319 | 0.865 | -0.0085 | -0.645 | -2.83 | 0.476 | 0.347 (inactive) | -0.761 | -0.154 | 0.272 (inactive)
CC(C)C[C@@H]1NC(=O)[C@@]23C(=O)N[C@@H](Cc4ccccc4)C2[C@H](C)[C@@]2(C)O[C@H]2C3/C=C/C/C=C\CNC(=O)[C@@H](C)NC1=O (stereo not given in full) | -0.366 | 0.718 | -0.0346 | 0.761 | -1.12 | 0.991 | 0.625 (inactive) | 0.207 | -0.342 | 1.16 (inactive)
C=C/C=C/[C@@H]1C(=C)CN([C@@H](Cc2ccccc2)C(=O)OC)[C@H]1[C@@H](O)Cc1ccccc1 | 0.192 | -0.47 | 0.438 | -3.04 | -2.15 | -0.28 | 0.147 (inactive) | -0.975 | -2.24 | 0.663 (inactive)
COc1ccc(C(=O)Nc2cccc(CN3C(=O)[C@@]4(O[C@@H](CC(=O)N(CCO)Cc5ccccc5)[C@H]([Si](C)(C)c5ccc(OC)cc5)[C@H]4C)c4ccccc43)c2)cc1 | -0.269 | 1.36 | -1.39 | -0.696 | -4.07 | 0.672 | 2.67 (inactive) | -0.865 | -0.789 | -2.23 (inactive)
O=C1OCCC=C[C@H]2OC34C=CCN(c5ccc(Cl)cc5)C(=O)[C@H]3N(CCCCCCO)C(=O)[C@@H]4C12 (stereo not given in full) | 1.26 | -0.043 | 1.21 | 1.69 | -1.1 | 1 | 0.335 (inactive) | -0.0541 | 1.34 | 0.97 (inactive)
COCCOC(=O)N1C(=O)[C@@]2(c3cc(C#CC4=CCCCC4)ccc31)[C@H](C(=O)N1CCCCCCC1)[C@H]1C(=O)O[C@H](c3ccccc3)[C@H](c3ccccc3)N1[C@@H]2c1ccc(OCCO)cc1 | 0.382 | 1.74 | -0.214 | -0.774 | -0.779 | 0.225 | -3.07 (inactive) | -0.674 | -1.14 | -0.223 (inactive)
CC(C)CCC[C@@H](C)[C@H]1CC[C@@]2(C)C3=C(CC[C@]12C)[C@@]1(C)CC[C@H](OC(=O)c2ccccc2)C(C)(C)C1CC3 (stereo not given in full) | 0.667 | 0.635 | 0.771 | 0.34 | 0.201 | 1.73 | 1.1 (inactive) | -0.671 | -2.12 | 0.774 (inactive)
CC(=O)n1cc(C(O)C2C=CC3C(=O)N(c4ccccc4)C(=O)C3N2Nc2ccc(C(C)C)cc2)c2ccccc21 (stereo not given) | -0.545 | -0.745 | -1.08 | -0.829 | -1.33 | -0.975 | -1.16 (inactive) | -0.886 | 0.299 | 0.169 (inactive)
C=CCNC(=O)[C@@H]1[C@H]2C(=O)O[C@H](c3ccccc3)[C@H](c3ccccc3)N2[C@H](c2ccc(O)cc2)[C@@]12C(=O)N(C(=O)OCCOC)c1ccc(C#CCCO)cc12 | 2.21 | 1.14 | 0.723 | -0.824 | 0.262 | -0.707 | 0.152 (inactive) | -0.15 | -0.839 | 0.292 (inactive)
CC(C)(C)OC(=O)CC[C@]1(C(=O)N2CCCCC2)COC(c2ccc(OCCCO)cc2)=N1 | -0.34 | 0.162 | -0.614 | -0.0601 | -0.225 | -0.696 | -0.378 (inactive) | -0.492 | -0.978 | 2.58 (inactive)
C[C@@H]1ON(c2ccc(I)cc2)[C@H](c2ccc(OC(=O)OC(C)(C)C)cc2)[C@H]1C(=O)N1C(=O)OC[C@H]1Cc1ccccc1 | 0.0132 | 1.06 | 1.61 | -0.234 | 0.351 | 0.144 | 0.498 (inactive) | -0.366 | -1.81 | 1.33 (inactive)
O=C1O[C@H](c2ccccc2)[C@H](c2ccccc2)N2[C@H]1[C@@H](C(=O)Nc1nc3ccccc3s1)[C@]1(C(=O)Nc3ccc(C#CC4=CCCCC4)cc31)[C@H]2c1ccc(O)cc1 | 0.397 | -0.197 | 0.992 | -1.01 | -2.01 | -2.82 | -0.216 (inactive) | -0.886 | -0.991 | 0.229 (inactive)
COC(=O)[C@@]1(Cc2ccc(F)cc2)[C@H]2c3cc(C(=O)N(C)C)n(Cc4ccc(O)c(OC)c4)c3C[C@H]2CN1C(=O)c1ccccc1 | 0.511 | 0.997 | -0.269 | -0.0229 | -1.92 | 0.766 | -0.475 (inactive) | -0.379 | -1.63 | -0.88 (inactive)
Cc1cccc([C@H]2C[C@H]3C(I)=C[C@@H]2C(=O)[C@]32CO2)c1 | -0.985 | -0.176 | -0.902 | -3.19 | -3.12 | -1.45 | 0.224 (inactive) | -0.889 | -0.753 | -0.109 (inactive)
CN1C(=O)[C@@H]2[C@@H](CC(COc3ccccc3)=C([C@H](O)CCc3ccccc3)[C@@H]2CO)C1=O | 1.9 | -0.13 | 0.943 | 0.445 | -0.388 | 0.397 | 0.813 (inactive) | -0.274 | 0.472 | -0.123 (inactive)
O=C1O[C@H](c2ccccc2)[C@H](c2ccccc2)N2[C@H]1[C@@H](C(=O)O)[C@]1(C(=O)Nc3ccc(C#CC4(O)CCCCCC4)cc31)[C@H]2c1ccc(O)cc1 | -0.167 | 0.685 | -0.714 | -0.217 | 0.265 | -0.482 | -0.559 (inactive) | -0.0905 | -0.705 | 0.976 (inactive)
COCCOC(=O)N1C(=O)[C@@]2(c3cc(C#CCNC(N)=O)ccc31)[C@H](c1ccc(OCCO)cc1)N1[C@H](c3ccccc3)[C@H](c3ccccc3)OC(=O)[C@H]1[C@@H]2C(N)=O | 0.586 | -0.0118 | 0.334 | -1.24 | -0.668 | -1.7 | 0.407 (inactive) | -0.185 | -0.604 | 0.266 (inactive)
COc1ccc([Si](C)(C)[C@H]2[C@H](CC(=O)N3CCC[C@H]3CO)O[C@@]3(C(=O)N(Cc4ccc(N5CCC5=O)cc4)c4ccccc43)[C@@H]2C)cc1 | -0.428 | 0.303 | -0.784 | -2.65 | -3.76 | 1.26 | 0.198 (inactive) | -1.09 | 0.309 | -0.737 (inactive)
CCOC(=O)C[C@H]1[C@H](OC(=O)c2ccc(C(=O)c3ccccc3)cc2)[C@@H](NC(=O)CC(C)C)c2cc(OCCCO)ccc2N1C(=O)Cc1ccc(OC)cc1 | -0.206 | -0.194 | -0.0232 | 0.467 | -0.679 | 1.88 | -0.689 (inactive) | 0.573 | 0.288 | 0.189 (inactive)
O=C1[C@@]23C=C(Br)[C@H](C[C@@H]2COC3)[C@@]12CO2 | -0.0321 | -1.05 | -0.493 | -2.27 | -1.1 | -1.73 | 0.281 (inactive) | -0.213 | -0.809 | -0.252 (inactive)
C=C(COC)C(=O)CC[C@@H](OC(=O)c1cccnc1)c1ccccc1OCCO | -0.0755 | 0.46 | -1.16 | -3.38 | -3.82 | -0.758 | 1.08 (inactive) | -0.67 | -2.43 | 0.1 (inactive)
COCCOC(=O)N1C(=O)[C@@]2(c3cc(C#CCNC(N)=O)ccc31)[C@H](c1ccc(O)cc1)N1[C@H](c3ccccc3)[C@H](c3ccccc3)OC(=O)[C@H]1[C@@H]2C(N)=O | 1.66 | -0.654 | 0.405 | 0.337 | -0.933 | 2.07 | -0.0574 (inactive) | -0.932 | -0.139 | 0.934 (inactive)
CCCCCCCCCCC(O)C1C=CC2C(=O)N(C)C(=O)C2N1Nc1cc(OC)c(OC)c(OC)c1 (stereo not given) | -2.12 | -0.555 | -3.26 | -3.8 | -4.07 | -0.993 | 0.485 (inactive) | -0.913 | -2.12 | -1.38 (inactive)
COCCOC(=O)N1C(=O)[C@@]2(c3cc(C#CCCO)ccc31)[C@H](c1ccccc1OCCO)N1[C@H](c3ccccc3)[C@H](c3ccccc3)OC(=O)[C@H]1[C@@H]2C(=O)N1CCCCCCC1 | 0.66 | 0.961 | 1.03 | 0.115 | -0.004 | 0.454 | 0.339 (inactive) | -0.155 | -1.31 | 0.596 (inactive)
O=C1C2C=CC(C(O)c3ccco3)N(Nc3ccccc3)C2C(=O)N1c1ccccc1 (stereo not given) | 0.133 | -1.03 | 0.473 | 0.249 | 0.458 | -0.45 | 0.255 (inactive) | -0.364 | -0.267 | 0.649 (inactive)
C=CCNC(=O)[C@@H]1[C@H]2C(=O)O[C@H](c3ccccc3)[C@H](c3ccccc3)N2[C@H](c2ccc(OCCO)cc2)[C@@]12C(=O)N(C(=O)OCCOC)c1ccc(C#CCCO)cc12 | 2.85 | 1.86 | 1.22 | 0.485 | 0.927 | -0.435 | 1.27 (inactive) | -0.709 | -1.07 | -0.477 (inactive)
O=C(N1CCOCC1)[C@@]1(CCS(=O)(=O)c2ccccc2)N=C(c2ccc(OCCCO)cc2)O[C@H]1c1ccccc1 | 0.723 | -0.614 | 0.491 | 0.201 | 0.614 | 0.271 | -0.277 (inactive) | -0.489 | -0.617 | -0.223 (inactive)
CC(=O)NCCCC[C@@H]1NC(=O)[C@@H]2C[C@H](C(=O)NCCCCCCN)[C@H](c3cccc(OCCO)c3)N2C1=O | -0.182 | 0.691 | 0.268 | 0.213 | -0.413 | -1.26 | -0.0165 (inactive) | 0.648 | 0.0193 | -0.358 (inactive)
COc1ccc([Si](C)(C)[C@@H]2[C@@H](CC(=O)N3Cc4ccccc4C[C@H]3CO)O[C@]3(C(=O)N(c4ccccc4)c4ccccc43)[C@H]2C)cc1 | -0.77 | 0.703 | -2.85 | -2.37 | -4.35 | 1.37 | 0.631 (inactive) | -1.06 | -2.08 | -1.39 (inactive)
CO[C@H]1O[C@H](CO)[C@@H](OC(=O)CCc2ccccc2)[C@H](OC(=O)c2cc3ccccc3[nH]2)[C@H]1OC(=O)c1cc2ccccc2[nH]1 | 0.98 | 0.679 | 0.138 | -2.82 | -2.54 | -2.04 | 1.36 (inactive) | -0.502 | -1.1 | -2.84 (inactive)
